# Columns and labels:
# [1] = target: T1, Aspartate--tRNA(Asp/Asn) ligase (Mycobacterium tuberculosis (strain ATCC 25618 / H37Rv)) (UniProt P9WFW3); assay: Assay for Asp RNA synthetase-1 from Mycobacterium tuberculosis; type: functional; set-up: scale not given: direction of the effect not stated beside the values; conditions: 30 µM; further: in the data most compounds retested in dose-response had high values
# T1 sequence (whole entry): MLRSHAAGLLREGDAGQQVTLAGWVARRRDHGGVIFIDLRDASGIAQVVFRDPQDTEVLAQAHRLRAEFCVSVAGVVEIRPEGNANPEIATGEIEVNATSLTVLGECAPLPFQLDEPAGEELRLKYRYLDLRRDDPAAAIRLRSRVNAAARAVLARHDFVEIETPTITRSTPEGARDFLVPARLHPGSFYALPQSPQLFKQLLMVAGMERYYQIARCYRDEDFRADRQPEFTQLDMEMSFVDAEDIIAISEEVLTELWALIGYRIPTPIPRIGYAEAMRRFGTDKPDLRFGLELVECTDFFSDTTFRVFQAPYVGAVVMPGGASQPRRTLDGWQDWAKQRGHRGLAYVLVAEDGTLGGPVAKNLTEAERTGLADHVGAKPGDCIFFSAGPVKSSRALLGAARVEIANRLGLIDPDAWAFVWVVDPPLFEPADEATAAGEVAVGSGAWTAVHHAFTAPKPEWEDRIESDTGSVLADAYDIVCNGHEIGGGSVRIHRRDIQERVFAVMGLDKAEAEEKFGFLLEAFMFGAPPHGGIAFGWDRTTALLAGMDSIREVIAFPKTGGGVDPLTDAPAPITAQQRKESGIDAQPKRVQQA
# [2] = target: Shiga toxin 2 (Escherichia coli O157:H7) (UniProt P09385+P09386); assay: E. coli 0.157:H7 Shiga Toxin SOP - stx2 screening assay; type: functional; set-up: scale not given: direction of the effect not stated beside the values; conditions: 30 µM
smiles,measurement,setting,value
NC(=O)c1ccc(N2CCCCC2)c(NC(=O)c2cc(Br)ccc2F)c1,Percent Effect,[1],11%
same,Percent Effect,[2],-50.5%
CC1CCN(CCNC(=O)c2cncnc2C(C)C)CC1,Percent Effect,[1],-2.54%
same,Percent Effect,[2],-18.7%
CCn1cnnc1CNC(=O)c1ccc(Cl)cc1F,Percent Effect,[1],1.24%
same,Percent Effect,[2],-53.7%
COCCO[C@H]1CCN(C(=O)c2cc(C)on2)[C@H]1Cc1ccccc1,Percent Effect,[1],-1.39%
same,Percent Effect,[2],-1.24%
CCNC(=O)N1CCCCC1CCNS(C)(=O)=O (stereo not given),Percent Effect,[1],-3.62%
same,Percent Effect,[2],4.69%
Cc1nc(C)n(C2CCCN(C(=O)COCc3ccccc3)C2)n1 (stereo not given),Percent Effect,[1],-4.95%
same,Percent Effect,[2],-2.76%
COc1ccc(NC(C)C(=O)N2CCN(c3ncccn3)CC2)cn1 (stereo not given),Percent Effect,[1],-4.63%
same,Percent Effect,[2],5.46%
CC(C)Nc1nc(N2CCOCC2)nc2c1CN(Cc1ccoc1)CC2,Percent Effect,[1],-5.4%
same,Percent Effect,[2],4.99%
Cc1ccsc1-c1nnc(C2CCN(Cc3ccc(F)cc3)CC2)o1,Percent Effect,[1],-1.86%
same,Percent Effect,[2],-123%
CC(=O)N1CCCC1c1ccc(C(=O)N2CCOCC2)s1 (stereo not given),Percent Effect,[1],2.33%
same,Percent Effect,[2],-18.8%
O=c1n(CCSCc2ccccc2F)nc2ccccn12,Percent Effect,[1],0.461%
same,Percent Effect,[2],20.1%
O=C(CO[C@@H]1CC[C@H]2[C@H]1OCCN2CC1CCOCC1)N1CCCC1,Percent Effect,[1],0.943%
same,Percent Effect,[2],-4.47%
Cc1cccc(N2CCN(CCCNC(=O)c3nccn3C)CC2)c1,Percent Effect,[1],-3.22%
same,Percent Effect,[2],-11.1%
Cc1ccc(C(=O)CCC(=O)N2CCC(c3nncn3C)CC2)cc1,Percent Effect,[1],2.31%
same,Percent Effect,[2],-30.7%
Cc1noc(CN2CCN(Cc3cccs3)CC2)n1,Percent Effect,[1],-1.85%
same,Percent Effect,[2],1.32%
NC(=O)COc1ccc(CNCc2ccc(F)c(F)c2)cc1,Percent Effect,[1],-1.73%
same,Percent Effect,[2],-31.1%
Cc1cc(CNC(=O)N2CCN(c3ccccc3)CC2)no1,Percent Effect,[1],1.31%
same,Percent Effect,[2],-2.24%
CC(C)c1nccn1-c1cccc(C2CCN(C)CC2)n1,Percent Effect,[1],-1.47%
same,Percent Effect,[2],-33.7%
O=C(c1ccc(Cl)o1)N1CCCN(Cc2cscn2)CC1,Percent Effect,[1],-7.87%
same,Percent Effect,[2],6.75%
COCC1CN(Cc2ccc(C)o2)Cc2nnn(CC3CC3)c21 (stereo not given),Percent Effect,[1],-0.416%
same,Percent Effect,[2],-35.9%
O=S(=O)(NCC1CCN(c2ccccn2)CC1)c1ccccc1F,Percent Effect,[1],-0.51%
same,Percent Effect,[2],-13.6%
CCc1nnc2n1CCN(C(=O)c1cc(Br)c[nH]1)C2,Percent Effect,[1],-3.52%
same,Percent Effect,[2],-47.9%
Cc1ccc(C(=O)N2CCN(Cc3ccsc3)CC2)n1C,Percent Effect,[1],1.28%
same,Percent Effect,[2],3.04%
O=C(CCc1cccnc1)N1CCCC(n2cncn2)C1 (stereo not given),Percent Effect,[1],-2.66%
same,Percent Effect,[2],1.94%
COCCOc1ccc(NC(=O)C2CCCN(C(N)=O)C2)cn1 (stereo not given),Percent Effect,[1],-2.23%
same,Percent Effect,[2],-2.19%
Cc1oc(C(=O)O)cc1S(=O)(=O)Nc1cc(Cl)ccc1F,Percent Effect,[1],-2.58%
same,Percent Effect,[2],17.5%
CC(CNc1cncc(-n2cccn2)n1)N(C)c1ccccc1 (stereo not given),Percent Effect,[1],2.34%
same,Percent Effect,[2],7.51%
O=C(CCc1ccccc1)C1CCCN(C(=O)c2ncc(F)cc2F)C1 (stereo not given),Percent Effect,[1],7.65%
same,Percent Effect,[2],2.26%
N#Cc1cccnc1N1CCC2(CCCN(C3CCOCC3)C2=O)C1 (stereo not given),Percent Effect,[1],-3.99%
same,Percent Effect,[2],-16.3%
CC(CCc1ccco1)NC(=O)Nc1cc(C(F)(F)F)c[nH]c1=O (stereo not given),Percent Effect,[1],0.141%
same,Percent Effect,[2],36.5%
COC(=O)C(c1cc(F)ccc1F)N(C)C(=O)c1ccnc(C)n1 (stereo not given),Percent Effect,[1],-0.393%
same,Percent Effect,[2],-2.56%
NC(=O)c1cnn2c1NCC(CNCCCOc1ccccc1F)C2 (stereo not given),Percent Effect,[1],-0.278%
same,Percent Effect,[2],17.4%
COc1ccccc1CC(=O)N1CCC(NCc2cccnc2)CC1,Percent Effect,[1],1.11%
same,Percent Effect,[2],22.4%
CN(CCCc1ccccc1)Cc1nc2c(cnn2C)c(=O)[nH]1,Percent Effect,[1],1.38%
same,Percent Effect,[2],28.4%
Cc1cc(C)n(CC2CN(CCOc3cccc(C#N)c3)CCO2)n1 (stereo not given),Percent Effect,[1],4.21%
same,Percent Effect,[2],33%
CC(C)(C)n1cc(C(=O)N2CCN(Cc3ccccc3F)CC2)cn1,Percent Effect,[1],-1.61%
same,Percent Effect,[2],20.1%
Cc1cc(=O)[nH]c(SCC(=O)N(C)CC2Cc3ccccc3CN2C)n1 (stereo not given),Percent Effect,[1],1.96%
same,Percent Effect,[2],5.78%
c1csc(-c2nc(CN3CCn4c(nnc4C4CC4)C3)co2)c1,Percent Effect,[1],-3.42%
same,Percent Effect,[2],1.36%
Fc1ccc2[nH]c(C3CCCN3CCc3ccccn3)nc2c1 (stereo not given),Percent Effect,[1],7.64%
same,Percent Effect,[2],-16.2%
CCCS(=O)(=O)NCc1cccnc1OCC,Percent Effect,[1],-1.52%
same,Percent Effect,[2],-6.28%
Cc1ccc(CN2C[C@@H]3COC[C@H](NS(C)(=O)=O)[C@@H]3C2)o1,Percent Effect,[1],3.2%
same,Percent Effect,[2],-0.0539%
COC(=O)c1ccc(C2CC(=O)Oc3cc(C)[nH]c(=O)c32)cc1 (stereo not given),Percent Effect,[1],-5.75%
same,Percent Effect,[2],-8.85%
COc1ccc(C(=O)N(Cc2cnn(C)c2)C(C)C)cc1Br,Percent Effect,[1],-1.07%
same,Percent Effect,[2],5.59%
CC(C)N(C)CCCNC(=O)c1cnc(-c2ccccc2)nc1,Percent Effect,[1],3.09%
same,Percent Effect,[2],-37.7%
CS(=O)(=O)NC1CCCN(C(=O)NCc2cccnc2)C1 (stereo not given),Percent Effect,[1],-0.548%
same,Percent Effect,[2],26.7%
Cc1cccc(CS(=O)(=O)CC(=O)NCCCOC(C)C)c1,Percent Effect,[1],-3.37%
same,Percent Effect,[2],-44.7%
O=C(Cc1ccc2c(c1)CCCC2)NCCc1ccccn1,Percent Effect,[1],2.5%
same,Percent Effect,[2],29.1%
Cc1ccc(C(O)CNCCn2cccn2)cc1C (stereo not given),Percent Effect,[1],-5.54%
same,Percent Effect,[2],2.86%
Cc1ccc(C(=O)N2CCSCC2)cc1NC(=O)NCCO,Percent Effect,[1],0.137%
same,Percent Effect,[2],5.64%
CN(Cc1ccc(F)cc1)C(=O)Cn1nc(-c2ccc(F)cc2)oc1=O,Percent Effect,[1],5.72%
same,Percent Effect,[2],-25.7%
